Inconclusive results are not listed. Calls of active or inactive are those of the source. Unless noted, the call rests on the fitted dose curve; in most records, active means well fitted curve in the direction sought with a large enough effect in the repeat runs; inconclusive means weak or mixed curves; inactive means no such curve, though single readings can be large; an effect the other way counts as inactive or inconclusive.
How the values were obtained:
[1] = qHTS assay to identify small molecule antagonists of the estrogen related receptor signaling pathway with the pleiotropic PPARgamma coactivator (PGC) from Tox21 10K library - cell viability counter screen (AID 1224840; active means well fitted cell-killing curve with a large enough effect in the repeat runs, not every such curve was filed as active; further: nearly all actives have a fitted effect of over 40% in size)
Outline: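 Cell viability is measured by CellTiter-Fluor fluorescence in PGC/ERR cells that receive compounds after a 6-hour attachment period and are then incubated 17.5 hours at 37 C.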

[2] = qHTS assay to identify small molecule agonists of the hypoxia (HIF-1) signaling pathway - cell viability counter screen (AID 1224844; calls by dose curve; further: nearly all actives have a fitted effect of over 50% in size; further: potency means the concentration at half of the fitted maximal effect)
Outline: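 Viability counter screen: HRE-bla ME-180 cells plated 5 hrs before compound addition, treated 17 hrs at 37C and 5% CO2, then CellTiter-Glo added after the FRET reporter read; luminescence after 30 min.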

[3] = qHTS assay to identify small molecule agonists of H2AX (AID 1224845; active means well fitted activation curve with a large enough effect in the signal ratio in the repeat runs, not every such curve was filed as active; the % refers to the signal ratio; further: potency means the concentration at half of the fitted maximal effect)
Outline: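 Wild-type CHO-K1 cells, plated overnight, exposed 3hr at 37C to 15 concentrations (0.76% DMSO final). Lysed, then HTRF anti-pH2AX (S139) cryptate and anti-H2AX-d2 antibodies, 24 hr room temperature; 665/620 nm emission read.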

[4] = qHTS assay to identify small molecule agonists of the hypoxia (HIF-1) signaling pathway (AID 1224846; active means well fitted activation curve with a large enough effect in the signal ratio in the repeat runs, not every such curve was filed as active; the % refers to the signal ratio)
Outline: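 Agonist mode reporter screen. ME-180 cells stably expressing bla under HRE control received test compounds in DMSO for 17 hrs (37C, 5% CO2), and beta-lactamase activity was then detected with the CCF4-AM FRET substrate.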

[5] = qHTS assay to identify small molecule agonists of H2AX - cell viability counter screen (AID 1224847; calls by dose curve; further: nearly all actives have a fitted effect of over 30% in size; further: potency means the concentration at half of the fitted maximal effect; on activity change, negative = cytotoxicity: top concentration of the series differs between compounds)
Outline: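 Read-out: CellTiter-Glo luminescence, 30 min RT. Cells: wild-type CHO-K1, 1000/well, 10% FBS, plated overnight at 37C. Treatment: 15 concentrations, 3 hr, 37C, 0.76% DMSO.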

[6] = qHTS RealTime-Glo MT Cell Viability Assay in HepG2 cells - 24 hour (AID 1224867); further: nearly all actives have a fitted effect of over 50% in size
Outline: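 HepG2 cells (600/well) were dispensed with RealTime-Glo reagents, incubated 5 h at 37 °C, then treated with compounds in DMSO for up to 40 h. Nonlytic NanoLuc luminescence reflecting viable cells was read at each stated time point.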

[7] = A CellTox Green Cytotoxicity Assay to monitor cytotoxicity in HEK293 cells - 0 hour (AID 1224869); further: nearly all actives have a fitted effect of over 50% in size; further: potency means the concentration at half of the fitted maximal effect
Outline: (§1)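 Dead-cell fluorescence measured kinetically: asymmetric cyanine dye, HEK293, 600 cells/well, 5 h settle, 23 nL cpd/DMSO, 37 C, reads 0–40 h every 8 h.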

[8] = qHTS RealTime-Glo MT Cell Viability Assay in HepG2 cells - 40 hour (AID 1224870); further: nearly all actives have a fitted effect of over 50% in size
Outline: (§2)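 HepG2 cells (600/well) mixed with RealTime-Glo MT reagent, settled 5 h at 37 C/5% CO2 before compound addition. Nonlytic NanoLuc luminescence from viable-cell prosubstrate reduction read repeatedly during 40 h treatment at 37 C.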

[9] = A CellTox Green Cytotoxicity Assay to monitor cytotoxicity in HEK293 cells - 40 hour (AID 1224871); further: nearly all actives have a fitted effect of over 45% in size; further: potency means the concentration at half of the fitted maximal effect
Outline: as §1

[10] = qHTS RealTime-Glo MT Cell Viability Assay in HepG2 cells - 8 hour (AID 1224873); further: nearly all actives have a fitted effect of over 55% in size; further: potency means the concentration at half of the fitted maximal effect
Outline: as §2

[11] = qHTS RealTime-Glo MT Cell Viability Assay in HEK293 cells - 40 hour (AID 1224874); conditions: RealTime-Glo luminescence; max response: stronger effect = lower value; further: nearly all actives have a fitted effect of over 50% in size; further: potency means the concentration at half of the fitted maximal effect
Outline: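 600 HEK293 cells per well, dispensed already mixed with RealTime-Glo MT reagents. Compound dosing came 5 h later. The same wells were read for luminescence at 0, 8, 16, 24, 32 and 40 h of exposure at 37 C.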

[12] = target: Thyrotropin receptor (Homo sapiens) (UniProt P16473); assay: qHTS assay to identify small molecule agonists of the thyroid stimulating hormone receptor (TSHR) signaling pathway (AID 1224843; calls by dose curve; further: nearly all actives have a fitted effect of over 45% in size; further: potency means the concentration at half of the fitted maximal effect)
Chain of Thyrotropin receptor (Homo sapiens) (P16473 whole entry, looked up): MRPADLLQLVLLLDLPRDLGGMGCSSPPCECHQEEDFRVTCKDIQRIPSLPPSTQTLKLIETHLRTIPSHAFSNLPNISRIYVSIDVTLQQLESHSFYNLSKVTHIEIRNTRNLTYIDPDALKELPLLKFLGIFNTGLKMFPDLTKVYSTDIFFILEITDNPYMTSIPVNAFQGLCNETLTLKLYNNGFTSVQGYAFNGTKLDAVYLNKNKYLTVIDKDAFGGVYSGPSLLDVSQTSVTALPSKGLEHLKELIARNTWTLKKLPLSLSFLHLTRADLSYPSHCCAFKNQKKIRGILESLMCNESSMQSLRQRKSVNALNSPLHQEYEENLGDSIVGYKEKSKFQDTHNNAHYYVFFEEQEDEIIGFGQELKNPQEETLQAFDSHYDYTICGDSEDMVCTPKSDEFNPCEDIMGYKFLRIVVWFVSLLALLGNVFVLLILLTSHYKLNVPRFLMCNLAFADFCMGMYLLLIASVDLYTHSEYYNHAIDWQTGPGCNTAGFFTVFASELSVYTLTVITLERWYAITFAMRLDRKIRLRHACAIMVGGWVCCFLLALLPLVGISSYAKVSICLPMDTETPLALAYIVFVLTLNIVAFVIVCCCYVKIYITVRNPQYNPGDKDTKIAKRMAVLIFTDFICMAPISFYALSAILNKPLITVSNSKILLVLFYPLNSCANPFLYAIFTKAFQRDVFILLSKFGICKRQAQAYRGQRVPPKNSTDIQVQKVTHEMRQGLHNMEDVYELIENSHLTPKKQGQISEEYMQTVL
Outline: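 Agonist-mode screen: TSHR HEK293 cells received test chemicals for half an hour at room temperature, then HTRF cAMP detection reagents for one hour prior to fluorescence measurement. Each chemical ran as a 15-concentration series, triplicated.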

[13] = qHTS RealTime-Glo MT Cell Viability Assay in HEK293 cells - 16 hour (AID 1224872); further: nearly all actives have a fitted effect of over 50% in size; further: potency means the concentration at half of the fitted maximal effect; on activity change, negative = cytotoxicity: top concentration of the series differs between compounds
Outline: (§3)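 HEK293 cells seeded with NanoLuc/prosubstrate reagent, rested 5 h at 37 C, then dosed and kept at 37 C up to 40 h. Nonlytic real-time luminescence from viable cells read at 0, 8, 16, 24, 32 and 40 h.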

[14] = qHTS RealTime-Glo MT Cell Viability Assay in HEK293 cells - 32 hour (AID 1224868); further: nearly all actives have a fitted effect of over 50% in size; further: potency means the concentration at half of the fitted maximal effect; on activity change, negative = cytotoxic: top concentration of the series differs between compounds
Outline: as §3

[15] = qHTS assay to identify small molecule antagonists of the estrogen related receptor signaling pathway with the pleiotropic PPARgamma coactivator (PGC) from Tox21 10K library (AID 1224841; call rule not given here)
Outline: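 Cells stably carrying the PGC/ERR reporter, seeded at 2,000 per well, received pin-transferred compounds 6 h post-plating. Exposure lasted 18 h at 37 C. Signal: One-Glo luminescence.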

[16] = qHTS assay to identify small molecule agonists of the estrogen related receptor signaling pathway with the pleiotropic PPARgamma coactivator (PGC) from Tox21 10K library (AID 1224842); further: nearly all actives have a fitted effect of over 15% in size
Outline: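 PGC/ERR reporter cell line, 2,000 cells per well, incubated 6 h at 37 C before 23 nL compound in DMSO was added. After 18 h at 37 C, One-Glo luminescence read following 30 min at room temperature.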

[17] = qHTS assay to identify small molecule antagonists of the estrogen related receptor (ERR) signaling pathway from Tox21 library (AID 1224848); further: nearly all actives have a fitted effect of over 50% in size; further: potency means the concentration at half of the fitted maximal effect
Outline: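 Quantitative high-throughput format: ERR reporter cells (2,000/well) pre-incubated 6 h, treated 18 h at 37 C with compounds in DMSO alongside positive and negative controls, then read by ONE-Glo luminescence.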

[18] = qHTS assay to identify small molecule agonists of the estrogen related receptor (ERR) signaling pathway from Tox21 library (AID 1224849; calls by dose curve; further: nearly all actives have a fitted effect of over 15% in size); conditions: ERR reporter cell line, ONE-Glo luciferase, 18 h; at 92.4 µM (top of the series) unless noted
Outline: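 Quantitative HTS in agonist format: NTP ERR cell line, compounds transferred in DMSO after 6 h plating, 18 h incubation at 37 C, ONE-Glo luminescence endpoint.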
On the % scale 0 is the no-effect control and ±100 the full control effect.

CCOc1ccc([N+](=O)[O-])cc1
active: Potency [9] 44.3 µM | Potency [11] 49.7 µM
inactive: Potency [1] | Potency [2] | Potency [3] | Potency [4] | Potency [5] | Potency [6] | Potency [7] | Potency [8] | Potency [10]

CS(=O)(=O)c1ccc([C@@H](CC2CCCC2)C(=O)Nc2cnccn2)cc1Cl
active: Potency [5] 101 µM

CN(C/C=C/c1ccccc1)Cc1cccc2ccccc12
active: Potency [3] 55.2 µM | Potency [5] 43.8 µM | Potency [7] 19 µM | Potency [9] 21.3 µM
inactive: Potency [1] | Potency [12] | Potency [2] | Potency [13]

O=C(Nc1ccc([N+](=O)[O-])cc1)Nc1ccc([N+](=O)[O-])cc1 (tested in a mixture with another compound)
inactive: Potency [1] | Potency [12] | Potency [2] | Potency [4] | Potency [6] | Potency [7] | Potency [8] | Potency [9] | Potency [10]
active: Potency [5] 17.5 µM | Potency [14] 4.77 µM | Potency [11] 4.77 µM

[Cl][Eu]([Cl])[Cl]
inactive: Potency [4] | Potency [5] | Potency [6] | Potency [14] | Potency [7] | Potency [8] | Potency [9] | Potency [13] | Potency [10] | max response [11] -1.1%

CC(=O)CC(N)=O
inactive: Potency [1] | Potency [2] | Potency [4] | Potency [5] | Potency [6] | Potency [14] | Potency [7] | Potency [8] | Potency [9] | Potency [13] | Potency [10]

CCSCC
inactive: Potency [2] | Potency [4] | Potency [5] | Potency [6] | Potency [14] | Potency [7] | Potency [8] | Potency [9] | Potency [13] | Potency [10] | max response [11] 8.26%

CC(C)(c1ccc(Oc2ccc(N)cc2)cc1)c1ccc(Oc2ccc(N)cc2)cc1
active: Potency [12] 27.3 µM | Potency [2] 24.5 µM | Potency [5] 80 µM | Potency [11] 21.9 µM
inactive: Potency [6] | Potency [7] | Potency [8] | Potency [9]

Cn1c(=O)[nH]c2ncn(C)c2c1=O
inactive: Potency [12] | Potency [2] | Potency [3] | Potency [5] | Potency [6] | Potency [14] | Potency [7] | Potency [8] | Potency [9] | Potency [13] | Potency [10] | max response [11] 3.46%

Cc1ccc2n[nH]nc2c1
inactive: Potency [15] | Potency [16] | Potency [12] | Potency [2] | Potency [3] | Potency [5] | Potency [17] | activity change, positive = activation [18] 4.26% | Potency [6] | Potency [14] | Potency [7] | Potency [8] | Potency [9] | Potency [13] | Potency [10]

NC(=O)C1CO1 (configuration not stated)
inactive: Potency [1] | Potency [12] | Potency [2] | Potency [4] | Potency [5] | Potency [6] | Potency [14] | Potency [7] | Potency [8] | Potency [9] | Potency [13] | Potency [10] | max response [11] 3.16%

COc1cc2ncnc(Nc3cccc(Cl)c3)c2cc1OC
inactive: viability change, negative = cytotoxic [1] -14.4% [at 19 µM] | activation [12] -0.89% [at 19 µM] | activity change, negative = cytotoxicity [2] -10.3% [at 15.8 µM] | activation [4] 0.103% [at 15.8 µM] | activity change, negative = cytotoxicity [5] 1.51% [at 31.6 µM] | activity change, negative = cytotoxicity [6] -0.467% [at 15.8 µM] | activity change, negative = cytotoxic [14] 0.667% [at 15.8 µM] | cytotoxicity [7] -7.5% [at 15.8 µM] | activity change, negative = cytotoxic [8] 25.7% [at 15.8 µM] | cytotoxicity increase [9] -0.731% [at 15.8 µM] | activity change, negative = cytotoxicity [13] -3.69% [at 15.8 µM] | viability change, negative = cytotoxic [10] -19.1% [at 15.8 µM] | max response [11] -0.219%

Nc1ccc(Cl)c([N+](=O)[O-])c1
inactive: Potency [1] | Potency [3] | Potency [4] | Potency [5] | Potency [6] | Potency [14] | Potency [7] | Potency [8] | Potency [9] | Potency [13]

CC(C)=CCC[C@H](C)CC=O
inactive: Potency [1] | Potency [12] | Potency [3] | Potency [5] | Potency [6] | Potency [14] | Potency [7] | Potency [8] | Potency [13] | Potency [10] | max response [11] 11.6%

CC/C=C\C/C=C\C/C=C\CCCCCCCC(=O)OC
inactive: Potency [2] | Potency [4] | Potency [6] | Potency [14] | Potency [7] | Potency [8] | Potency [13]

O=C(CCCCCCCCc1cccnc1)N1CCC(C=C(c2ccccc2)c2ccccc2)CC1
active: Potency [2] 13.8 µM | Potency [5] 50.5 µM | Potency [17] 21.7 µM | Potency [14] 21.9 µM | Potency [13] 21.9 µM | Potency [10] 49 µM
inactive: Potency [16] | Potency [3] | activity change, positive = activation [18] -69.2% | Potency [7]

O=C1OC(O)C(C(Cl)Cl)=C1Cl (configuration not stated)
inactive: Potency [12] | Potency [5] | Potency [7] | Potency [9]

From PubChem BioAssay (Tox21)
